# Many of the other results were omitted from the sample, so hits are more common in it than they were.
# Pf Dd2 inh = qHTS Primary assay for Inhibitors of Plasmodium falciparum Dd2 growth in vitro | P. falciparum Dd2 growth, SYBR Green, 72 h | Potency, µM (doses to about 28.9 µM), hits mostly inhibitors | 120,000 compounds, 4.3% hits; active = well fitted inhibition curve with a large enough effect; note: nearly all actives have a fitted effect of over 65% in size
#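 Infected erythrocytes (Dd2, 0.3% parasitemia, 2.5% hematocrit final) are added to compound in RPMI-1640/Albumax II medium, grown 72 h at 37C in low oxygen, then lysed with saponin/Triton-X containing SYBR Green and read by fluorescence.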
# Hits are given with their value; i = inactive; [ ] = remark or other dose.
SMILES,Pf Dd2 inh
CCc1nc(C)c(C(=O)N2CCC3(CC2)CC(c2ccccc2)CN(CC)C3)o1 (stereo not drawn),i
O=C(c1cc(F)ccc1F)N1CCN(C(=O)c2nnn3c2COC(c2ccccc2)C3)CC1 (stereo not drawn),i
COc1cccc(-c2cc(-c3c(C)noc3C)cc3c2C(=O)N(C)C3=O)c1OC,i
CC(C)C(=O)N1CCN(c2nc3c(s2)CC(C(=O)NCc2ccco2)CC3)CC1 (stereo not drawn),13µM
COCCn1c(=O)c2c(n1Cc1ccccc1)CN(C(=O)c1cc3ccccc3n1C)CC2,i
COc1ccccc1-c1ccnc(N[C@H]2CO[C@H]3[C@@H]2OC[C@@H]3NS(C)(=O)=O)n1,14µM
OCc1ccc(CN2CC[C@@H](c3ccc4ccccc4c3)[C@H](O)C2)o1,i
COc1ccccc1-c1cc(C(=O)Nc2ccc3c(c2)C(=O)N2CCC[C@H]2C(=O)N3)[nH]n1,i
CCOC(=O)C1=C(C)N=C2SC=C(CC(=O)Nc3ccc(OC)cc3)N2C1c1ccccc1F (stereo not drawn),4.47µM
COc1cccc2cc(-c3nnc(-c4ccc(Cl)cc4)o3)c(=O)oc12,i
Cc1noc(C)c1CO[C@@H]1COCC[C@H]1NC1CSCCSC1,i
CNC(=O)[C@@H]1CN(C(=O)c2ccc(OC)nc2OC)C[C@H]1c1n[nH]c(C)n1,i
Cc1ccc(CNC(=O)N2CCC(c3noc(-c4cccnc4)n3)C2)cc1 (stereo not drawn),i[5.79 µM]
Fc1ccc(C2Cn3nnc(-c4nc(-c5cccnc5)no4)c3CO2)cc1 (stereo not drawn),i
COc1ccc(NC(=O)c2cc(C3CC3)nc3c2c(C)nn3-c2ccccc2)cc1,i
CCOc1ccc(NC(=O)Cn2cc(C(=O)C3CC3)c3ccccc32)cc1,i
CCc1ccc(CNC(=O)Cn2c(-c3cccs3)cc3cc(F)ccc32)cc1,i
O=C(NCCc1ccccc1)c1cnc2c(c1)N([S+](=O)([O-])c1cccnc1)CCC2,i
CCOc1ccc(NC(=O)c2c(NCc3ccc(C)o3)sc3c2CCC(C)C3)cc1 (stereo not drawn),11µM
COc1ccc(-c2nc3c(c(=O)[nH]2)CCN(C(=O)c2cc(Cl)ccc2OC)C3)cc1,10µM
COc1ccc(-c2nc(C)nc3c2CCN(CC2CC2)CC3)cc1,i
O=C(CCn1cncn1)NCc1cccnc1Oc1cccc(C(F)(F)F)c1,i
COCCNC(=O)C1COC2(CCN(C(=O)c3ccc(F)cc3)CC2)N1C(=O)c1cccc(OC)c1 (stereo not drawn),i
CC(=O)N1CCC(N2CC[C@@H](CO)N(C)c3nc(C)ccc3C2)CC1,i
CC(=O)Nc1ccc(CN2CC3(C2)C(=O)N(Cc2ccc(C)o2)C(=O)[C@@H]2C[C@@H](O)CN23)cc1,i
SMILES,Pf Dd2 inh
Cc1cnc(C2CC2)n1C1CCCN(C(=O)CC(C)C)C1 (stereo not drawn),i
Cc1ccc(NC(=O)N2CCC(c3cc(-c4cccc(C)c4)n[nH]3)CC2)cc1,i
CNC(=O)[C@@H]1C[C@@H](n2cc(CNC(=O)Nc3cccc(Cl)c3)nn2)CN1,i
Cc1cc(C)cc(-n2c(-c3ccccc3)c(C)n3c4c(=O)n(C)c(=O)n(C)c4nc23)c1,i
Cc1ccc(NC(=O)N2CCc3c([nH]c4ccccc34)C2c2ccccc2F)c(Cl)c1 (stereo not drawn),10µM
Cc1ccc(N2CC(C(=O)Nc3ccc(Cl)cc3Cl)CC2=O)cc1 (stereo not drawn),i
CCCN(CCC)CCCNC(=O)C1CCN(c2nc3ccc(CC)cc3s2)CC1,7.08µM
Cc1ccc(-n2c(C3CCN(C(=O)c4ccco4)CC3)n[nH]c2=O)cc1,i
CC(=O)Nc1ccc(NC(=O)c2ccc3c(c2)CCN3S(=O)(=O)c2ccc(Cl)cc2)cc1,i
CCN(CC)C(=O)C1N(C(C)C)C(=O)C12CCCC2 (stereo not drawn),i
O=C(NC1CCCC1)c1ccc(CSc2nc3cccnc3n2Cc2cccc(F)c2)cc1,i
CCc1noc(-c2cn(C3CCN(C(=O)c4ccc(C)c(C)c4)CC3)nn2)n1,i
O=C(Cc1c[nH]c(=O)[nH]c1=O)N1C[C@@H](CN2CCOCC2)[C@@H](CO)C1,i
Cc1cc(NC(=O)N2CC=C(c3c[nH]c4ccccc34)CC2)ccc1Br,i
CC(C)(C)OC(=O)N1CCC(c2c(C(=O)NC3CCCCC3)cnn2-c2cccc(Cl)c2)CC1,8.91µM
COc1ccc(-c2cnc3n[nH]c(-c4ccccc4)c3n2)cc1,i
CC(C)CN1C(=O)c2cccn2CC1CNC(=O)c1cccn1C (stereo not drawn),i
COc1ccc(NC(=O)C(c2ccc(C)cc2)N(C)C(=O)/C=C\c2ccc3c(c2)OCO3)cc1 (stereo not drawn),i
COc1ccccc1CN1CC[C@H](c2nc3ccc(C(F)(F)F)cc3[nH]2)C1,8.9µM
Cc1ccc(Sc2c(C)nn(C(=O)c3ccc(Br)cc3)c2C)cc1,i
COc1ccc(-c2nc3ccccc3s2)cc1NC(=O)COc1ccc(C)cc1,i
CCN(CC)CCCNc1cc(-c2ccccc2)nc(C)n1,i
Cc1cnc(C(=O)N2CCC3(CCCN(Cc4cccc(F)c4F)C3=O)C2)[nH]1 (stereo not drawn),i
Cc1noc(C)c1C(=O)N1Cc2ccccc2OC2(CCN(C(=O)CN(C)C)CC2)C1,i
CCn1cc(S(=O)(=O)c2ccc(C)cc2C)c(=O)c2cc(F)c(N3CCCC3)cc21,11µM
SMILES,Pf Dd2 inh
CCN1CCN(C(=O)CN2CC3CC(C2)[C@H]2CCCC(=O)N2C3)CC1 (stereo partly drawn),i
CCOc1ccc2c(n1)CCN(C(=O)Nc1cc(C)ccc1C)C2,i
Cc1ccc(CN2CCCC3(COc4ccccc4C(=O)N3)C2)cc1 (stereo not drawn),12.6µM
CC(C)C(=O)N1CCC(CC(=O)NCc2ccccc2)C1 (stereo not drawn),i
CCCn1nc(C)c2c1NC(=O)CC2c1ccc(OCC(N)=O)c(OC)c1 (stereo not drawn),i
COCCNC(=O)[C@H]1C[C@H](Oc2ccccc2)CN1C(=O)NCc1ccc(F)cc1,i
CCN1c2cc(C(=O)Nc3ccc(OC)c(OC)c3)ccc2C(=O)N2CCCCCC21 (stereo not drawn),i
CCN(CC)S(=O)(=O)N(C)CC1CCCN(CCc2ccccc2OC)C1 (stereo not drawn),2.8µM
Cc1c(-c2ccccc2)c(=O)oc2c(CN3CCN(C)CC3)c(O)ccc12,4µM
CN1CC2(CCN(Cc3ccc(CCC(C)(C)O)cc3)CC2)OC1=O,i
CCn1nccc1C(=O)NCCC1CCN(C(=O)Nc2ccccc2)CC1,i
CC(C)CC(=O)Nc1ccc2c(c1)CCC(=O)N2CC(C)C,i
N#Cc1ccc(CN2CC3(C2)NC(=O)c2ccccc2O3)cc1,i
O=C(COc1ccc(F)cc1)NCC(=O)N1CCN(c2ccccn2)CC1,i
COc1ccc(OCc2nc(C)c(CCO)c(=O)n2CC(=O)Nc2cc(OC)cc(OC)c2)cc1,i
CCCNC(=O)N(C1CCOCC1)C1CCN(S(=O)(=O)c2cccnc2)CC1,i
O=C(Cc1ccc(F)cc1)Nc1ccc2ncnc(N3CCCC3)c2c1,i
COC(=O)C1=C(C)N=C2SC=C(CC(=O)NCCCN3CCCC3=O)N2C1c1ccccc1 (stereo not drawn),i
CCN(CC)C(=O)[C@@H]1CCCN1[C@@H](C(=O)NC)C1CC1,i
CC1=C[C@@H](CN2CCC(C(N)=O)CC2)[C@H](C(C)C)C[C@H]1Cc1nnc(C(C)(C)C)o1,i
CCOC(=O)Cn1c(=O)n(CC2CCCO2)c2nc(-c3ccccc3)nc(C(N)=O)c21 (stereo not drawn),i
COc1cccc(NC(=O)N2CCCC(Cn3c(C)nc4cccnc43)C2)c1 (stereo not drawn),i
CCN(C(=O)CN1C(=O)c2ccccc2Sc2ccc(C(=O)OC)cc21)c1cccc(C)c1,11µM
CC(C)NC(=O)[C@@H]1C[C@@H](N)CN1C(=O)c1cccc(C#CC(C)(C)O)c1,i
CC(C)CNC(=O)N1CC(Oc2ccccc2-c2nc(-c3ccccc3)no2)C1,i

# Screening results (PubChem BioAssay)
